PubChem BioAssay (NCATS)
Results filed as inconclusive are left out. Activity calls are given as the source filed them. Calls come from the whole dose curve.

How the values were obtained:
[1] = Primary qHTS for inhibitors of SARS-S pseudo-typed particle cell entry (AID 1479145); conditions: SARS-S pseudotyped particle cell entry, luciferase reporter; series mostly up to 57.1 µM; note: nearly all actives have a fitted effect of over 45% in size; note: potency is the fitted concentration of half-maximal effect
[2] = Primary qHTS for Huh7 cytotoxicity: counterscreen for inhibitors of MERS-S pseudotyped particle cell entry (AID 1479147); conditions: cell viability read-out; series mostly up to 57.1 µM
[3] = Primary qHTS for inhibitors of MERS-S pseudo-typed particle cell entry (AID 1479149); conditions: MERS-S pseudotyped particle entry, luciferase; series mostly up to 57.1 µM; note: nearly all actives have a fitted effect of over 60% in size; note: potency is the fitted concentration of half-maximal effect
[4] = Primary qHTS for Vero E6 cytotoxicity: counterscreen for inhibitors of SARS-S pseudo-typed particle cell entry (AID 1479150); conditions: cell viability; series mostly up to 57.1 µM
[5] = Confirmatory qHTS for VERO E6 Cytotoxicity Assay: Counterscreen for SARS-CoV-2 CPE Assay (AID 1508605); conditions: cell viability luminescence; series mostly up to 20 µM; note: nearly all actives have a fitted effect of over 60% in size
[6] = Confirmatory qHTS for activators (rescue) of SARS-CoV-2 Cytopathic Effect (CPE) (AID 1508606); conditions: Vero E6 SARS-CoV-2 CPE rescue, viability luminescence; series mostly up to 20 µM; note: potency is the fitted concentration of half-maximal effect; nearly all actives have a fitted effect of over 70% in size

Measured: Potency

CCOCC(O)COc1ccc(NC(=O)CC[S+](C)C)cc1 (stereo not given)
inactive: [1] | [2] | [3] | [4]

CC[N+]1(CC)CCC(=C(c2ccccc2)c2ccccc2)C1C (stereo not given)
inactive: [1] | [2] | [3] | [4]

CSc1ccc(C(=O)c2[nH]c(=O)[nH]c2C)cc1
inactive: [1] | [2] | [3] | [4]

O=C(O)CNC(=O)c1ccccc1I
inactive: [1] | [2] | [4]

CCC(=O)Oc1ccc2c(c1)CC[C@@H]1[C@@H]2CC[C@@]2(C)[C@H]1C[C@@H](OC(=O)CC)[C@@H]2OC(=O)CC
inactive: [1] | [2] | [3] | [4]

CCOC(=O)C1=C(C)NC(C)=C(C(=O)OCC)C1c1ccccc1/C=C/C(=O)OC(C)(C)C
inactive: [1] | [2] | [4]

CN(C)CC/C=C1\c2ccccc2Sc2ccc(Cl)cc21
active: [1] 10 µM | [3] 25.1 µM | [6] 8.91 µM
inactive: [2] | [4] | [5]

CCC(CN)=C(c1ccccc1)c1ccccc1
inactive: [1] | [2] | [4]

CC(C)NCCCC1(C(N)=O)c2ccccc2-c2ccccc21
inactive: [1] | [2] | [3] | [4]

CC1(C)O[C@@H]2C[C@H]3[C@@H]4CCC5=CC(=O)CC[C@]5(C)[C@@]4(F)[C@@H](O)C[C@]3(C)[C@]2(C(=O)CCl)O1
inactive: [1] | [2] | [3] | [4]

FC(F)(F)C(F)(F)C(F)(F)C(F)(F)C(F)(F)C(F)(F)C(F)(F)C(F)(F)Br
inactive: [1] | [2] | [4]

CC(=O)[C@H]1CC[C@H]2[C@@H]3CC=C4C[C@@H](O)CC[C@]4(C)[C@H]3CC[C@]12C
inactive: [1] | [2] | [4]
